Screening data deposited in PubChem by Broad Institute.
Not all results are given here.
aSyn UTR act – Activators working through SNCA 5'UTR binding (MLPCN); 300,000 tested, 7.1% active; activity score, % (tested at 7.5 µM), hits read low; AID 1814; alpha-synuclein 5'UTR reporter, activators screen; in the data active = activity score below about -60%
* hit, by the source's call.

SMILES	aSyn UTR act
O=C1C=C(c2ccc3[nH]ccc3c2)CCC1	-151*
O=C(NC(=S)NCCC1=CCCCC1)c1ccc(Br)o1	-115*
Cn1c(SCc2ccccc2F)nnc1-c1cnccn1	-187*
Nc1c(C(=O)Nc2ccccc2)sc2nc(-c3ccco3)ccc12	-176*
Clc1ccccc1-c1ncc2ccccn12	-98*
S=C(Nc1ccc2c(c1)OCCO2)Nc1ccc2c(c1)OCO2	-75*
O=C(/C=C/Nc1cccc(C(F)(F)F)c1)c1ccco1	-174*
CCOc1ccc(NC(=S)NC(=O)c2c(Br)cnn2C)c([N+](=O)[O-])c1	-115*
O=C(c1ccc([N+](=O)[O-])o1)N1CCc2ccccc21	-190*
Cc1cccc(-n2cnc(C(=O)N/N=C/c3ccccc3)c2)n1	-78*
COc1ccc(OCc2cc(C(=O)N3CCC(c4ccccc4)CC3)no2)c(Cl)c1	-63*
NNc1nc2ccc(Cl)cc2s1	-140*
COc1ccc(NC(=O)Nc2nc3c(s2)CCCC3)cc1	-155*
O=C(CCc1ccccc1)Nc1nc2c(F)cc(F)cc2s1	-99*
O=C(Nc1nc2c(Cl)cccc2s1)c1ccc([N+](=O)[O-])o1	-80*
Cc1cccc(-n2ncc3c(NCc4cccs4)ncnc32)c1	-112*
COc1ccc(-n2cnc3sc4c(c3c2=O)CCCC4)cc1	-88*
c1ccc(-c2cc(-c3ccccc3)on2)cc1	-152*
Cc1ccc(NC(=O)CSc2nccn2C)cc1F	-62*
Cc1cccc(-c2cnn(-c3ccccc3)c2N)c1	-129*
O=C(NNC(=S)Nc1cccc(Cl)c1)c1ccccc1	-104*
Cc1ccc2c(c1)sc1nc(=O)n(-c3cccc(Cl)c3)c(=O)n12	-209*
O=C(CSc1ncccn1)c1ccccc1Br	-64*
CN1N=C(C(=O)N2CCc3c([nH]c4ccccc34)C2c2ccccc2Cl)CCC1=O (stereo not drawn)	-69*
N#C/C(=C(/O)c1ccc(-c2cccc([N+](=O)[O-])c2)o1)c1nc2ccccc2s1	-105*
SMILES	aSyn UTR act
CCN(CC)CCCC(C)NC(=O)c1c(NC(=O)c2ccccc2)sc2c1CCCC2 (stereo not drawn)	-79*
COc1ccc(-c2noc(C3CCCN(C(=O)c4ccccc4)C3)n2)cc1 (stereo not drawn)	-76*
Cc1ccc2c(c1)Cc1nc3ccccc3nc1-2	71
Cc1cc(C)cc(NC(=S)N=Nc2c(O)n(C)c3ccc(S(=O)(=O)N4CCOCC4)cc23)c1	63
O=C1CC(/C=C/c2ccc([N+](=O)[O-])cc2)=Nc2ccccc2N1	-112*
CC(C)c1ccc(-c2cc(C(=O)NN3CCN(C)CC3)c3ccccc3n2)cc1	-117*
CC(Cc1ccccc1)NC(=O)c1cc2ccccc2o1 (stereo not drawn)	-162*
COc1ccc(/C=C2\COc3ccccc3C2=O)c(OC)c1	-140*
CC1CC(C)(C)NC(=S)N1CCCC(=O)Nc1ccc2c(c1)OCCO2 (stereo not drawn)	-91*
c1ccc(CCn2cnc3ccccc32)cc1	-91*
C/C(CC(=O)Nc1cc(C)cc(C)c1)=N\NC(=O)c1ccccn1	-165*
COc1ccc2cc(S(=O)(=O)c3ccccc3)c(=O)oc2c1	-75*
CCCCCOc1ccc(CSc2ncn[nH]2)cc1	-87*
Cc1cccc(Nc2cc(C)c3c(O)cccc3n2)c1C	-101*
Cc1cc(N2CCN(C)CC2)nc2ccc(NC(=S)NCCC(C)C)cc12	-86*
Clc1ccccc1OCCCOc1cccc2cccnc12	-118*
COc1ccc(C(=O)Nc2nc(-c3cccs3)cs2)cc1	-91*
O=C(Nc1nc2ccccc2s1)c1cccc(N2C(=O)CCC2=O)c1	-82*
CC(C)(C)Cc1nnc(NC(=O)CCc2ccccc2)s1	-124*
COc1ccc(N2C(=O)c3ccccc3NC2(C)C)cc1	-69*
CCCC1CC(=O)OC1(C)C(=O)CSc1n[nH]c(-c2ccccc2)n1 (stereo not drawn)	-66*
Cc1ccc(NCCC(=O)c2cccs2)cc1Cl	-87*
Cc1ccc(-n2ncc3c(N4CCCC4)ncnc32)c(C)c1	-114*
O=C(NCc1cccs1)c1cc(-c2cccc(Cl)c2)on1	-77*
CCn1nc(NC(=O)C2CCCO2)c2cc3cc(C)ccc3nc21 (stereo not drawn)	-90*
SMILES	aSyn UTR act
CC(C)CC(=O)Nc1ccc2c(c1)oc1ccccc12	-227*
O=C(Cc1ccccc1)NC(=S)Nc1ccc2oc(-c3ccccc3F)nc2c1	-187*
c1ccc(Oc2cc(-n3cccn3)ncn2)cc1	-140*
Oc1ccccc1N=Nc1ccccc1O	58
Fc1cccc2sc(Nc3nnc(-c4ccco4)o3)nc12	-109*
O=C(NC1CCCCC1)c1cc2nc3c(c(C(F)(F)F)n2n1)CCCC3	-136*
COc1cc(C2C=C(Nc3ccccc3)C(=O)N2c2ccccc2)ccc1O (stereo not drawn)	-72*
C/C(N)=C(/C#N)C(=O)CSc1nc2ccc(C)cc2[nH]1	-183*
Cc1cc(N2CCN(C)CC2)nc2ccc(NC(=S)NCc3cccs3)cc12	-78*
O=C1c2ccccc2S(=O)(=O)N1Cc1nc2ccccc2s1	112
CCCCCNc1nc(-c2ccccc2)cs1	-169*
COc1ccc(-c2cc3cc(OC)c(OC)cc3cn2)cc1OC	-140*
c1ccc(CCNc2ncnc3nc[nH]c23)cc1	-113*
CC(C)(C)C(=O)N1CCN(c2nc3ccc(Br)cc3s2)CC1	-164*
CCOc1ccc(NC(=O)N2CCC(c3nc4ccccc4[nH]3)CC2)cc1	-71*
N/C(=N\OC(=O)c1cccc(F)c1)c1ccccc1	-331*
CCOc1ccc(OCC(=O)NCCS(=O)(=O)N2CCN(c3ccc(F)cc3)CC2)cc1	-72*
c1ccc(-c2noc(-c3cccnc3)n2)cc1	-198*
COc1ccc(Nc2n[nH]c(C)c2[N+](=O)[O-])cc1	-102*
Fc1ccccc1OCCSc1nnnn1-c1ccccc1	-83*
O=C(Nc1cccc(F)c1)N1CCC(c2ccccc2)CC1	-109*
O=C(NCC1CCCO1)c1ccc(-c2ccccc2Cl)o1 (stereo not drawn)	-115*
Cc1ccc(OCc2cc(C(=O)N(C)CCc3ccccn3)no2)cc1C	-73*
CCN1CCN(c2cc(C)c3cc(NC(=O)c4cccc(OC)c4)ccc3n2)CC1	-124*
CNc1nn(-c2cccc(Cl)c2)nc1N	-97*
SMILES	aSyn UTR act
COc1ccc(Nc2c(-c3ccco3)nc3ccc(C)cn23)cc1	-89*
CC(C)NC(=O)c1nc2ccccc2s1	-84*
O=C(CC1CCCCC1)Nc1nc2ccccc2s1	-130*
O=C(N/N=C/c1ccc(F)cc1)c1sccc1OCc1ccc(F)cc1	-94*
N#C/C(=N/Nc1ccc(OC(F)(F)F)cc1)C(N)=S	-71*
CC(=O)c1ccc(OCc2cc(C(=O)N3CC4C[C@@H]5CC3C[C@H](C4)C5)no2)cc1	-134*
c1ccc2[nH]c(SCc3cn4cccnc4n3)nc2c1	-63*
CC(=O)N(C)c1ccc(NC(=O)Nc2ccc(C)cc2)cc1	-76*
O=C(OCc1cccc(F)c1)c1ccc2c(c1)-c1ccccc1C2=O	-68*
CN1c2ccsc2/C(=N/Nc2ccc(F)cc2)CS1(=O)=O	-187*
COc1ccc(NC(=O)c2cn(-c3ccccc3)nc2-c2cc3ccccc3o2)cc1	-71*
Cc1cc(NC(=O)/C=C/c2ccc(Br)cc2)no1	-74*
CC(Cc1cccs1)NC(=O)c1cccs1 (stereo not drawn)	-80*
CN(C)c1ccc(C(=O)c2ccccc2)cc1	-119*
O=C(/C=C/c1ccccc1Cl)NCc1cccs1	-101*
Nc1c(-c2ccccc2)cnn1-c1cccc(Cl)c1	-144*
CC(=Nc1cccc(C)c1)c1sc2ccccc2c1O	-215*
O=c1[nH]c(-c2ccccn2)cc2ccccc12	-118*
COc1cc(/C=C/[N+](=O)[O-])ccc1OCc1cccc(C(=O)O)c1	97
